Laboratory results published in PubChem BioAssay AID463173 (ICCB-Longwood Screening Facility, Harvard Medical School, 2010).
Out of some 52,000 compounds screened, about 4,300 (8.3%) were called active. Only a selection was taken, and actives are over-represented in it overall. Unmarked numbers belong to inactive results. Cut-off read from the data, not from the text of the source: active = survival mostly below about 52% (no sharp cut-off); inactive = mostly above about 56%.

These compounds were tested on DeltatarO mutant (assay: growth inhibition of S. aureus wild type versus tarO mutant, primary screen, teichoic acid synthesis inhibitors, RN4220, OD600 (AID 463173)). Conditions: OD600, 18 h, hits give low values, screened at 18.75 µg/mL (by protocol).

SMILES	survival
COc1cccc(CNC(=O)C2CCCN(S(=O)(=O)N(C)c3ccc(F)cc3)C2)c1OC (stereo not drawn)	87%
COc1cc(OC)cc(C(=O)Nc2ccc3nc(N4CCCCC4)cc(C)c3c2)c1	31% (active)
CCNC(=O)c1cc2n(n1)CCCN(Cc1ccc(C)cc1)C2=O	49%
COc1ccc(N2CCN(CCCNC(=O)c3cc(Nc4ccc(OC)cc4OC)nc4ccccc34)CC2)cc1	87%
CC(C)(C)c1ccc(C(=O)NCC(c2ccco2)S(=O)(=O)c2ccc(F)cc2)cc1 (stereo not drawn)	126%
Cc1cccc(C(C)C)c1NC(=O)c1ccc2c(c1)CCN2S(C)(=O)=O	74%
COc1ccc(S(=O)(=O)N(C(=O)c2ccncc2)c2ccc3oc(C)c(C(C)=O)c3c2)cc1	152%
Cc1cc(C)c(NC(=O)c2nc3ccccc3nc2N2CCCCC2)c(C)c1	90%
Cn1c(C(=O)NCc2cccc(Cl)c2)cc2oc3ccccc3c21	85%
Cc1cccn2c(=O)c(/C=C(\C#N)c3nc4ccccc4n3C)c(Oc3ccc(Br)cc3)nc12	69%
Cc1cccc(CN2CCN(CC(=O)NCc3ccc(Cl)cc3)C2=O)c1	72%
COc1ccc(C(=O)c2cn(Cc3ccc(F)cc3)c3ccc(C)cc3c2=O)cc1	24% (active)
CCN1CCN(CCC(=O)Nc2ccc(OC)cc2)CC1	97%
CCOc1cc(C2c3c(-c4ccccc4O)n[nH]c3C(=O)N2Cc2cccnc2)ccc1O (stereo not drawn)	93%
CCCC(=O)Nc1cccc(-c2cn3c(C)csc3n2)c1	-5% (active)
CCc1ccc(CNC(=O)CN(c2ccc(C)cc2)S(=O)(=O)N(C)C)cc1	76%
COc1ccc(CNC(=O)c2cc3ccccn3n2)cc1OC	79%
COc1ccc(S(=O)(=O)c2c(Nc3ccc(C)cc3)sc(C(=O)c3ccc(C)cc3)c2N)cc1	105%
CC(C)OCCCn1c(=O)c2ccccc2n2c(-c3ccc(F)cc3)nnc12	98%
CCOC(=O)c1ccc(NC(=O)c2c(NCc3cccs3)sc3c2CCCC3)cc1	78%
Cc1ccc(Cl)cc1NC(=O)COC(=O)CC(C)(C)CC1=NS(=O)(=O)c2ccccc2N1	84%
CC(C)(C)c1ccc(C(=O)NNc2ncnc3c2cnn3-c2ccccc2)cc1	115%

SMILES	survival
CCc1cccc(NC(=O)Cn2nc(CC)n3c(cc4cc(C)ccc43)c2=O)c1	56%
COc1cccc(NC(=O)CSc2nc3ccccc3n2C)c1	37% (active)
COc1ccc(N2CCN(CC(O)COc3ccc(C(C)C)c(C)c3)CC2)cc1 (stereo not drawn)	66%
Cc1ccc2nc(-c3ccc(C)c(NC(=O)CSc4ccc(Cl)cc4)c3)oc2c1	85%
O=c1c2sc3ccccc3c2n(Cc2ccccc2)c(=O)n1CCc1ccccc1	71%
O=C(NCc1noc2ccccc12)N1CCN(c2ccccc2)CC1	44%
CCOc1cc(-c2nnc(SCC(=O)NCc3ccc(C)cc3)nc2-c2ccc(OC)c(OCC)c2)ccc1OC	78%
CC(C)c1ccc(OC(=O)c2cc(-c3ccc4c(c3)OCCO4)on2)cc1	8% (active)
CCCN(CCC)S(=O)(=O)c1ccc(C)cc1	97%
O=C(Cn1ccc2cc(S(=O)(=O)N3CCCCCC3)ccc21)NCCc1ccccc1Cl	88%
CCOc1ccc(NC(=O)c2cc3c(s2)-c2ccccc2OC3)cc1	95%
COc1cc(NC(=O)C2CCN(c3nnc(C)c4c(C)n(-c5ccccc5)nc34)CC2)cc(OC)c1	87%
COc1ccccc1NC(=O)c1sc2nc(-c3cc4cc(Cl)ccc4oc3=O)[nH]c(=O)c2c1C	45% (active)
N=Nc1c(O)n(CC(=O)Nc2ccccc2)c2ccccc12	87%
CCc1ccc(NC(=O)Cn2nnc(C(=O)Nc3ccc(F)cc3)c2N)cc1	99%
CCc1cccc(C)c1NS(=O)(=O)c1ccc2c(c1)CC(C)N2C(=O)C1CC1 (stereo not drawn)	88%
COc1ccc(-n2nc(C(=O)Nc3ccc(C(C)=O)cc3)nc2-c2ccccc2)cc1	49% (active)
COc1ccc(-c2onc(C)c2C)cc1S(=O)(=O)N1CCN(c2cc(C)ccc2C)CC1	81%
COc1ccc(-n2c3c(cc(-c4nc(-c5ccc(C)cc5)cs4)c2=O)C(=O)CC(C)(C)C3)cc1	54%
CC(C)Oc1cccc(C(=O)Nc2ccc3oc(-c4cccc(Cl)c4)nc3c2)c1	28% (active)
Cc1c(Cl)cccc1NS(=O)(=O)c1ccc(NS(=O)(=O)c2ccc3c(c2)OCCO3)cc1	13% (active)
CCOc1ccc2nc(N3CCCC(C(=O)Nc4ccccc4CC)C3)sc2c1 (stereo not drawn)	95%

SMILES	survival
Cc1ccc2c(=O)cc(C(=O)Nc3sc4c(c3C(=O)NCC3CCCO3)CCC4)oc2c1 (stereo not drawn)	71%
COc1ccc(-c2cc(C)no2)cc1S(=O)(=O)N1CC(C)Oc2ccccc21 (stereo not drawn)	-5% (active)
Cc1nc2c(C(=O)NCCc3ccc(Cl)cc3)c[nH]n2c(=O)c1Cc1ccccc1F	-12% (active)
COc1ccc(NC(=O)c2oc3ccccc3c2NC(=O)Cc2coc3cc(C)ccc23)cc1	70%
CCOc1ccc(Cn2nnc3c(=O)[nH]c(C4CCN(C(=O)c5ccccc5)CC4)nc32)cc1	4% (active)
O=C1C(c2nc3ccccc3[nH]2)=C(O)c2ccccc21	74%
O=S(=O)(c1cccc(S(=O)(=O)N2CCOCC2)c1)N1CCCCCC1	91%
O=C(NCc1cccc(Cl)c1)c1cc2c(s1)-c1ccccc1SC2	64%
COc1cc(C(=O)Nc2cc(C)ccc2OCc2cc(=O)n3cc(C)sc3n2)cc(OC)c1OC	89%
CC(C)c1ccc(CN(C(=O)c2cc3ccccc3oc2=O)C2CCS(=O)(=O)C2)cc1 (stereo not drawn)	51%
Cc1ccccc1OCCCn1c(CCNC(=O)C2CCCCC2)nc2ccccc21	61%
Cc1ccc(C)c(CN2C(=O)c3ccccc3S(=O)(=O)c3ccc(C(=O)NCCc4ccc(Cl)cc4)cc32)c1	111%
CCOc1ccccc1CNC(=O)CCC(=O)N1CCSc2ccccc21	107%
COC(=O)c1ccc(-n2c(CCC(=O)O)ccc2-c2ccc(C)cc2)cc1	49%
Clc1ccc(NCCC2=CCCCC2)nn1	84%
COc1ccc(CCNc2nc(SCc3cccc(Cl)c3)nc3ccccc23)cc1OC	94%
COc1ccccc1N1CCN(C(=O)CCS(=O)(=O)c2cc(Br)cc3c2N(C(=O)C2CC2)CC3)CC1	83%
CCOC(=O)N1CCc2c(sc(NCc3ccc(N(CC)CC)cc3)c2C(=O)Nc2cc(OC)ccc2OC)C1	71%
Cc1ccc2c(=O)cc(C(=O)N(Cc3ccc(C(C)(C)C)cc3)C3CCS(=O)(=O)C3)oc2c1 (stereo not drawn)	35% (active)
COc1ccc(OC)c(CNC(=O)CCCn2c(=O)c3cccn3c3cccnc32)c1	97%
O=C(Cn1c(=O)nc(-c2ccccc2F)c2cc(Cl)ccc21)Nc1ccccc1C(F)(F)F	96%
COc1cc2c(=O)n(CCC(=O)NCC3CCCO3)c(=O)n(CC(=O)Nc3ccc(C)cc3)c2cc1OC (stereo not drawn)	92%

SMILES	survival
COc1ccc(C(=O)Nc2ccccc2-c2nc3ccccc3s2)cc1OC	7% (active)
CCN(CC)c1nc(-c2ccccc2Cl)c2cc(Br)ccc2n1	55%
O=C(CSc1nc2ccccc2o1)Nc1ccc(S(=O)(=O)NC2CCCC2)cc1	66%
COc1cccc(C(=O)Nc2cc(C)on2)c1	89%
COc1ccc(C)cc1NC(=O)C(=O)NCCc1csc2nc(-c3ccccc3F)nn12	72%
Cc1cccc(N2CCN(C(c3ccccc3)c3nnc(-c4ccccc4Cl)o3)CC2)c1C (stereo not drawn)	51%
CCOc1ccc2oc(=O)cc(CN3CCN(C(=O)c4cccc(Cl)c4)CC3)c2c1	66%
Cc1ccc(-c2csc(-c3nc(-c4ccc(Br)s4)cs3)n2)cc1	82%
CC(Oc1ccc(F)cc1)C(=O)NCC1(N(C)C)CCCCC1 (stereo not drawn)	83%
O=S(=O)(Nc1ccc2nc(-c3ccc(F)cc3)oc2c1)c1ccccc1	32% (active)
CCOC(=O)c1ccc(NC(=O)Cn2c(=O)cc(C(F)(F)F)c3c(C)nn(C)c32)cc1	95%
O=C(Cn1ncc2c3ccccc3n(Cc3ccccc3)c2c1=O)N1CCCCCC1	82%
COc1ccccc1Cc1nc2ccccc2[nH]c1=O	54%
O=C(Nc1ccc2oc(-c3ccc4ccccc4c3)nc2c1)c1ccc(Cl)c(Cl)c1	83%
CCOC(=O)C1(C)C=C(Nc2cccc(C)c2)C(=O)N1c1ccccc1 (stereo not drawn)	15% (active)
O=S(=O)(NCc1nc2cccnc2n1Cc1ccc(F)cc1)c1ccc(Cl)s1	-5% (active)
CCOC(=O)c1c(NC(=O)c2nc(SCC)ncc2Cl)sc2c1CCCC2	91%
Cc1ccc(C(=O)Nc2ccc3oc(-c4cccnc4)nc3c2)c(Cl)c1	88%
CN(C)CCCN(C(=O)c1ccc(Br)s1)c1nc2ccc(F)cc2s1	-5% (active)
CCOc1ccc(-c2cc3nc(C4CCN(C(=O)OC(C)(C)C)CC4)c(C(=O)Nc4cccc(Cl)c4C)cn3n2)cc1	81%
CCc1ccc(NC(=O)Cn2c(=O)c(-c3ccccc3NC(C)=O)nc3ccccc32)cc1	44% (active)
Cc1cc2oc(=O)c(CC(=O)O)c(C)c2c2occ(-c3ccccc3)c12	53%
